Assay results: publication doi:10.1101/2024.03.05.583629

Biological target: pT7_6His-AlfaTag-HOXD13 (human, UniProt P35453 263-343)
Assay: PADIT-seq
Details: dsDNA, one strand shown

pT7_6His-AlfaTag-HOXD13, sequence (P35453 263-343): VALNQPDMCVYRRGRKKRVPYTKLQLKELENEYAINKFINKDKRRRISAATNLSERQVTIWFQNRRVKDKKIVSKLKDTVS

Sequence	binding signal [log2FC]
CTCGAGGATATCAAGATCTGGCCTCGGCATAATAAAAGGAACCTCTAGCTAGCCGACTCACTATAGGGATAATCGCCCTGAGCAAAGACC	2.68 ± 0.0776
CTCGAGGATATCAAGATCTGGCCTCGGCGTCGTAAAAGGAACCTCTAGCTAGCCGACTCACTATAGGGATAATCGCCCTGAGCAAAGACC	2.57 ± 0.0709
CTCGAGGATATCAAGATCTGGCCTCGGCCGCTCGCGCGGAACCTCTAGCTAGCCGACTCACTATAGGGATAATCGCCCTGAGCAAAGACC	-1.03 ± 0.134
CTCGAGGATATCAAGATCTGGCCTCGGCCTTGTAAAAGGAACCTCTAGCTAGCCGACTCACTATAGGGATAATCGCCCTGAGCAAAGACC	2.9 ± 0.088
CTCGAGGATATCAAGATCTGGCCTCGGCCTTTTAAACGGAACCTCTAGCTAGCCGACTCACTATAGGGATAATCGCCCTGAGCAAAGACC	2.06 ± 0.0696
CTCGAGGATATCAAGATCTGGCCTCGGCCCTTGGGCGGGAACCTCTAGCTAGCCGACTCACTATAGGGATAATCGCCCTGAGCAAAGACC	-0.886 ± 0.123
CTCGAGGATATCAAGATCTGGCCTCGGCCGCCCAGAAGGAACCTCTAGCTAGCCGACTCACTATAGGGATAATCGCCCTGAGCAAAGACC	-1.09 ± 0.133
CTCGAGGATATCAAGATCTGGCCTCGGCACACTAAAAGGAACCTCTAGCTAGCCGACTCACTATAGGGATAATCGCCCTGAGCAAAGACC	0.427 ± 0.0841
CTCGAGGATATCAAGATCTGGCCTCGGCCTTTTACTGGGAACCTCTAGCTAGCCGACTCACTATAGGGATAATCGCCCTGAGCAAAGACC	2.53 ± 0.0719
CTCGAGGATATCAAGATCTGGCCTCGGCTCGCTAAAAGGAACCTCTAGCTAGCCGACTCACTATAGGGATAATCGCCCTGAGCAAAGACC	0.138 ± 0.111
